# From PubChem BioAssay (NCI)
# Compounds without any hit were thinned out: in the full panel of roughly 79,000, 15% have a hit. A number with no mark means an inactive call. The source made the active and inactive calls. Cut-off read from the data, not from the text of the source: active = growth inhibition above about 70%; inactive = the rest.
# Key:
# [1] = NCI Yeast Anticancer Drug Screen. Data for the rad52 strain (AID 147);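 note: 0% = growth of vehicle-treated control cultures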; conditions: S. cerevisiae rad52 mutant growth inhibition, hits give high values
# How it was run: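 Growth of repair-deficient yeast cells was compared between compound-treated and vehicle-treated cultures to give percent inhibition.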
# [2] = NCI Yeast Anticancer Drug Screen. Data for the wt1 strain (AID 149);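 note: 0% = growth of vehicle-treated wt1 cultures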; conditions: S. cerevisiae wt1 strain (SPY 50644) growth inhibition, hits give high values
# How it was run: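 Compounds are added to wt1 yeast cultures. Growth is then measured. Inhibition is expressed relative to vehicle-treated controls.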
# [3] = NCI Yeast Anticancer Drug Screen. Data for the mgt1 strain (AID 153); conditions: S. cerevisiae mgt1 mutant growth inhibition, hits give high values
# How it was run: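 Compounds were applied to mgt1 mutant yeast, and growth was then compared against vehicle-treated control cultures to give percent inhibition.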
# [4] = NCI Yeast Anticancer Drug Screen. Data for the rad50 strain (AID 155);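 note: 0% = growth of vehicle-only cultures of the same strain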; conditions: S. cerevisiae rad50 strain growth inhibition, hits give high values
# How it was run: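 Inhibition values express reduced yeast growth in compound-treated cultures relative to vehicle-treated controls.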
# [5] = NCI Yeast Anticancer Drug Screen. Data for the mec2-1 strain (AID 157); conditions: S. cerevisiae mec2-1 strain, hits give high values
# How it was run: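 Compounds were applied to mec2-1 yeast cells. Their growth was then compared with that of vehicle-treated cultures to give growth inhibition.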
# [6] = NCI Yeast Anticancer Drug Screen. Data for the rad14 strain (AID 159);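 note: 0% = growth of vehicle-treated control cultures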; conditions: S. cerevisiae rad14 strain growth inhibition, hits give high values
# How it was run: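 A mutant yeast strain defective in DNA damage repair is treated with compound; inhibition of its growth is scored against untreated, vehicle-exposed cultures.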
# [7] = NCI Yeast Anticancer Drug Screen. Data for the sgs1 mgt1 strain (AID 161);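 note: 0% = growth of cultures given vehicle only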; conditions: S. cerevisiae sgs1 mgt1 strain, hits give high values
# How it was run: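 Growth of a repair-deficient yeast mutant was monitored after compound treatment and expressed as inhibition relative to vehicle-treated cultures.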
# [8] = NCI Yeast Anticancer Drug Screen. Data for the CLN2oe strain (AID 163);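 note: 0% = growth of vehicle-only control cultures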; conditions: S. cerevisiae CLN2oe strain, hits give high values
# How it was run: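 Cells of an engineered yeast line with disturbed cell-cycle regulation are treated with compound. Inhibition of growth is then calculated relative to the vehicle-treated reference.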
# [9] = NCI Yeast Anticancer Drug Screen. Data for the cln2 rad14 strain (AID 165);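 note: 0% = growth equal to vehicle treated cultures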; conditions: S. cerevisiae cln2 rad14 strain, hits give high values
# How it was run: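 Strain: cln2 rad14 yeast, altered in cell cycle control and DNA damage repair. Read-out: growth inhibition vs vehicle.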
# [10] = NCI Yeast Anticancer Drug Screen. Data for the bub3 strain (AID 167); conditions: S. cerevisiae bub3 mutant strain, hits give high values
# How it was run: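 Steps: expose the mutant yeast strain to compound; grow alongside vehicle-treated cultures; measure growth; express inhibition against the vehicle cultures.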
# [11] = NCI Yeast Anticancer Drug Screen. Data for the wt2 strain (AID 169);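 note: 0% = growth of vehicle-treated yeast cultures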; conditions: S. cerevisiae wt2 strain growth inhibition, hits give high values
# How it was run: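 Growth of compound-treated yeast is measured and expressed as inhibition relative to vehicle-only controls.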
# [12] = NCI Yeast Anticancer Drug Screen. Data for the mlh1 strain (AID 171);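 note: 0% = growth of vehicle-treated control cultures of the same strain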; conditions: S. cerevisiae mlh1 strain growth inhibition, hits give high values
# How it was run: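 Test agents were incubated with yeast bearing a defined DNA damage repair or cell cycle control alteration; values are growth inhibition normalised to vehicle-treated cultures.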
# [13] = NCI Yeast Anticancer Drug Screen. Data for the sgs1 strain (AID 173);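 note: 0% = growth of vehicle-only control cultures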; conditions: S. cerevisiae sgs1 mutant, hits give high values
# How it was run: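 Strain with an altered DNA repair or cell cycle pathway exposed to compound. Growth then measured. Value = inhibition versus vehicle control.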
# [14] = NCI Yeast Anticancer Drug Screen. Data for the mlh1 rad18 strain (AID 175); conditions: S. cerevisiae mlh1 rad18 strain growth inhibition, hits give high values
# How it was run: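 A repair-deficient yeast strain is exposed to test compound, and growth is scored relative to vehicle-treated controls.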
# [15] = NCI Yeast Anticancer Drug Screen. Data for the rad18 strain (AID 177); conditions: S. cerevisiae rad18 mutant growth inhibition, hits give high values
# How it was run: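 DNA-repair-defective yeast; compound treatment; growth inhibition scored against vehicle.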
# [16] = NCI Yeast Anticancer Drug Screen. Data for the rad50EPP+ strain (AID 151);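 note: 0% = growth of vehicle-treated control cultures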; conditions: S. cerevisiae rad50 mutant strain, hits give high values
# How it was run: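 Measured: growth inhibition of rad50EPP+ yeast. Reference: vehicle-treated controls. Screen uses strains with defined genetic alterations in DNA damage repair or cell cycle control.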
# [17] = at 5.0 µM (retest, dose inferred, filed as 0.5)
# [18] = at 50.0 µM (retest, dose inferred, filed as 5.0)
structure (smiles),measurement,setting,value
C/C(=N\Nc1ccc([N+](=O)[O-])cc1[N+](=O)[O-])c1sc(-n2nc(-c3ccccc3)cc2-c2ccccc2)nc1C,growth inhibition,[1]; at 1.2 µM,-1%
same,growth inhibition,[1]; at 3.7 µM,13%
same,growth inhibition,[1]; at 11.0 µM,7%
same,growth inhibition,[1]; at 33.0 µM,0%
same,growth inhibition,[1]; at 100.0 µM,26%
same,growth inhibition,[2]; at 1.2 µM,-21%
same,growth inhibition,[2]; at 3.7 µM,-4%
same,growth inhibition,[2]; at 11.0 µM,-13%
same,growth inhibition,[2]; at 33.0 µM,-1%
same,growth inhibition,[2]; at 100.0 µM,-4%
same,growth inhibition,[3]; at 1.2 µM,18%
same,growth inhibition,[3]; at 3.7 µM,6%
same,growth inhibition,[3]; at 11.0 µM,6%
same,growth inhibition,[3]; at 33.0 µM,32%
same,growth inhibition,[3]; at 100.0 µM,60%
same,growth inhibition,[4]; at 1.2 µM,-1%
same,growth inhibition,[4]; at 3.7 µM,0%
same,growth inhibition,[4]; [17],25%
same,growth inhibition,[4]; at 11.0 µM,-15%
same,growth inhibition,[4]; at 33.0 µM,4%
same,growth inhibition,[4]; [18],62%
same,growth inhibition,[4]; at 50.0 µM,80% (active)
same,growth inhibition,[4]; at 100.0 µM,10%
same,growth inhibition,[5]; at 1.2 µM,11%
same,growth inhibition,[5]; at 3.7 µM,16%
same,growth inhibition,[5]; [17],0%
same,growth inhibition,[5]; at 11.0 µM,15%
same,growth inhibition,[5]; at 33.0 µM,22%
same,growth inhibition,[5]; [18],16%
same,growth inhibition,[5]; at 50.0 µM,66%
same,growth inhibition,[5]; at 100.0 µM,34%
same,growth inhibition,[6]; at 1.2 µM,-7%
same,growth inhibition,[6]; at 3.7 µM,-13%
same,growth inhibition,[6]; at 11.0 µM,-15%
same,growth inhibition,[6]; at 33.0 µM,-9%
same,growth inhibition,[6]; at 100.0 µM,-6%
same,growth inhibition,[7]; [17],11%
same,growth inhibition,[7]; [18],57%
same,growth inhibition,[7]; at 50.0 µM,75.3% (active)
same,growth inhibition,[8]; at 1.2 µM,8%
same,growth inhibition,[8]; at 3.7 µM,12%
same,growth inhibition,[8]; at 11.0 µM,9%
same,growth inhibition,[8]; at 33.0 µM,18%
same,growth inhibition,[8]; at 100.0 µM,26%
same,growth inhibition,[9]; [17],29%
same,growth inhibition,[9]; [18],34%
same,growth inhibition,[9]; at 50.0 µM,61.6%
same,growth inhibition,[10]; at 1.2 µM,15%
same,growth inhibition,[10]; at 3.7 µM,25%
same,growth inhibition,[10]; [17],31%
same,growth inhibition,[10]; at 11.0 µM,46%
same,growth inhibition,[10]; at 33.0 µM,42%
same,growth inhibition,[10]; [18],74% (active)
same,growth inhibition,[10]; at 50.0 µM,79% (active)
same,growth inhibition,[10]; at 100.0 µM,62%
same,growth inhibition,[11]; at 1.2 µM,-21%
same,growth inhibition,[11]; at 3.7 µM,-22%
same,growth inhibition,[11]; at 11.0 µM,-25%
same,growth inhibition,[11]; at 33.0 µM,-11%
same,growth inhibition,[11]; at 100.0 µM,68%
same,growth inhibition,[12]; at 1.2 µM,1%
same,growth inhibition,[12]; at 3.7 µM,-15%
same,growth inhibition,[12]; at 11.0 µM,-16%
same,growth inhibition,[12]; at 33.0 µM,5%
same,growth inhibition,[12]; at 100.0 µM,25%
same,growth inhibition,[13]; at 1.2 µM,0%
same,growth inhibition,[13]; at 3.7 µM,6%
same,growth inhibition,[13]; at 11.0 µM,13%
same,growth inhibition,[13]; at 33.0 µM,11%
same,growth inhibition,[13]; at 100.0 µM,25%
same,growth inhibition,[14]; [17],24%
same,growth inhibition,[14]; [18],60%
same,growth inhibition,[14]; at 50.0 µM,79.3% (active)
same,growth inhibition,[15]; at 1.2 µM,-9%
same,growth inhibition,[15]; at 3.7 µM,11%
same,growth inhibition,[15]; at 11.0 µM,14%
same,growth inhibition,[15]; at 33.0 µM,24%
same,growth inhibition,[15]; at 100.0 µM,36%
COC(=O)C1=C(C(=O)OC)C(C(=O)OC)C(C(=O)OC)C(C(=O)OC)(C(=O)OC)C(C(=O)OC)=C1C(=O)OC (stereo unspecified),growth inhibition,[1]; at 1.2 µM,-2%
same,growth inhibition,[1]; at 3.7 µM,-6%
same,growth inhibition,[1]; at 11.0 µM,5%
same,growth inhibition,[1]; at 33.0 µM,20%
same,growth inhibition,[1]; at 100.0 µM,46%
same,growth inhibition,[16]; at 1.2 µM,-4%
same,growth inhibition,[16]; at 3.7 µM,-4%
same,growth inhibition,[16]; at 11.0 µM,-4%
same,growth inhibition,[16]; at 33.0 µM,1%
same,growth inhibition,[16]; at 100.0 µM,27%
same,growth inhibition,[3]; at 1.2 µM,-18%
same,growth inhibition,[3]; at 3.7 µM,-19%
same,growth inhibition,[3]; at 11.0 µM,-17%
same,growth inhibition,[3]; at 33.0 µM,13%
same,growth inhibition,[3]; at 100.0 µM,62%
same,growth inhibition,[4]; at 1.2 µM,-10%
same,growth inhibition,[4]; at 3.7 µM,-14%
same,growth inhibition,[4]; [17],25%
same,growth inhibition,[4]; at 11.0 µM,7%
same,growth inhibition,[4]; at 33.0 µM,25%
same,growth inhibition,[4]; [18],93% (active)
same,growth inhibition,[4]; at 50.0 µM,77.9% (active)
same,growth inhibition,[4]; at 100.0 µM,62%
same,growth inhibition,[5]; at 1.2 µM,-13%
same,growth inhibition,[5]; at 3.7 µM,-14%
same,growth inhibition,[5]; [17],20%
same,growth inhibition,[5]; at 11.0 µM,1%
same,growth inhibition,[5]; at 33.0 µM,16%
same,growth inhibition,[5]; [18],94% (active)
same,growth inhibition,[5]; at 50.0 µM,60.5%
same,growth inhibition,[5]; at 100.0 µM,55%
same,growth inhibition,[6]; at 1.2 µM,-16%
same,growth inhibition,[6]; at 3.7 µM,-20%
same,growth inhibition,[6]; at 11.0 µM,-11%
same,growth inhibition,[6]; at 33.0 µM,14%
same,growth inhibition,[6]; at 100.0 µM,73% (active)
same,growth inhibition,[7]; [17],96% (active)
same,growth inhibition,[7]; [18],99% (active)
same,growth inhibition,[7]; at 50.0 µM,80.1% (active)
same,growth inhibition,[8]; at 1.2 µM,-11%
same,growth inhibition,[8]; at 3.7 µM,-21%
same,growth inhibition,[8]; at 11.0 µM,-26%
same,growth inhibition,[8]; at 33.0 µM,-7%
same,growth inhibition,[8]; at 100.0 µM,-1%
same,growth inhibition,[9]; [17],88% (active)
same,growth inhibition,[9]; [18],97% (active)
same,growth inhibition,[9]; at 50.0 µM,33%
same,growth inhibition,[10]; at 1.2 µM,-13%
same,growth inhibition,[10]; at 3.7 µM,-13%
same,growth inhibition,[10]; [17],95% (active)
same,growth inhibition,[10]; at 11.0 µM,-22%
same,growth inhibition,[10]; at 33.0 µM,18%
same,growth inhibition,[10]; [18],99% (active)
same,growth inhibition,[10]; at 50.0 µM,54.5%
same,growth inhibition,[10]; at 100.0 µM,35%
same,growth inhibition,[11]; at 1.2 µM,-22%
same,growth inhibition,[11]; at 3.7 µM,-18%
same,growth inhibition,[11]; at 11.0 µM,-17%
same,growth inhibition,[11]; at 33.0 µM,1%
same,growth inhibition,[11]; at 100.0 µM,58%
same,growth inhibition,[12]; at 1.2 µM,-16%
same,growth inhibition,[12]; at 3.7 µM,-23%
same,growth inhibition,[12]; at 11.0 µM,-18%
same,growth inhibition,[12]; at 33.0 µM,-1%
same,growth inhibition,[12]; at 100.0 µM,39%
same,growth inhibition,[13]; at 1.2 µM,-18%
same,growth inhibition,[13]; at 3.7 µM,-11%
same,growth inhibition,[13]; at 11.0 µM,-7%
same,growth inhibition,[13]; at 33.0 µM,18%
same,growth inhibition,[13]; at 100.0 µM,60%
same,growth inhibition,[14]; [17],26%
same,growth inhibition,[14]; [18],87% (active)
same,growth inhibition,[14]; at 50.0 µM,67.4%
same,growth inhibition,[15]; at 1.2 µM,-20%
same,growth inhibition,[15]; at 3.7 µM,-21%
same,growth inhibition,[15]; at 11.0 µM,-5%
same,growth inhibition,[15]; at 33.0 µM,17%
same,growth inhibition,[15]; at 100.0 µM,51%
